SARS PLpro yeast – blocks SARS-CoV papain-like protease in a yeast assay | S. cerevisiae expressing SARS-CoV PLpro, growth rescue | 330,000 tested, 0.19% active | Potency, µM (titrated, usually from 32.9 µM), hits mostly activators; calls by dose curve; further: nearly all actives have a fitted effect of over 55% in size
TbPYK inhibitor – inhibitors of Trypanosoma brucei pyruvate kinase; Q57TT1; TbPYK enzyme, Kinase-Glo Plus ATP luminescence, 45 min; Potency, µM (doses to about 76.8 µM), actives largely listed as inhibitors; 410,000 tested, 0.12% active; AID 624173; further: nearly all actives have a fitted effect of over 50% in size
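Luminescent Kinase-Glo Plus end-point after 45 min room-temperature reaction of T. brucei pyruvate kinase started with 130 uM ADP (final). Buffer TEA 50 mM pH 7.2 with KCl, MgCl2, BSA, Tween-20; titration-based qHTS with fitted concentration-effect curves.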
LmPK inh – inhibitors of Leishmania mexicana pyruvate kinase | Q27686 | purified LmPK, Kinase-Glo ATP luminescence, 1 h | Potency, µM (titrated, usually from 57.5 µM), hits mostly inhibitors | 290,000 tested, 0.37% active | AID 1721
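ATP generated from ADP (0.1 mM) and PEP (0.5 mM) by 0.1 nM LmPK over 1 h at room temperature (pH 7.2 imidazole buffer) was detected by coupled luciferase luminescence. Values were normalized to uninhibited and no-enzyme wells.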
Giardia FBPA inh-1 – Giardia lamblia aldolase inhibition; A8B2U2; purified Giardia FBPA; Potency, µM (titrated, usually from 59.6 µM), usual class: inhibitors; 290,000 tested, 0.71% active; further: nearly all actives have a fitted effect of over 55% in size
Target sequence (A8B2U2 whole entry, looked up): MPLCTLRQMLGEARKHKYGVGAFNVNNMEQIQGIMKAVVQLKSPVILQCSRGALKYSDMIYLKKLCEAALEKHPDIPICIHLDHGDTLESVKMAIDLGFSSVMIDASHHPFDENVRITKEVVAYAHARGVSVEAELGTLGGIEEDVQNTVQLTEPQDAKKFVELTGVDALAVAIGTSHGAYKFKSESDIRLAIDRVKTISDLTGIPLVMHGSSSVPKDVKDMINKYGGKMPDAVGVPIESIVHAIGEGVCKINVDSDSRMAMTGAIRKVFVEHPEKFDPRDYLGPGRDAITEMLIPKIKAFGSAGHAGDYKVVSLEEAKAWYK
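Giardia FBPA (40 nM reagent) was preincubated 10 min at RT with compound (up to 57.5 uM final), then substrate plus GAPDH/TPI/NAD/arsenate coupling system with diaphorase/resazurin was added; resorufin fluorescence (525/598 nm) was read after 20 min.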
RE007 growth inh – less growth of the S. pombe RE007 Vpr strain; S. pombe RE007 Vpr strain, BacTiter-Glo ATP luminescence, 24 h; Potency, µM (series often up to 92.2 µM), usual class: inhibitors; 360,000 tested, 0.21% active; active means well fitted falling curve with a large enough effect; inconclusive means small, poorly fitted or top-dose-only effect; inactive means no such curve, though single readings can be large or run the other way; further: nearly all actives have a fitted effect of over 50% in size
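Fission yeast strain RE007, carrying one chromosomally integrated HIV-1 vpr copy, was seeded at OD 0.01 in PMG+AL medium with 23 nL pinned compound. After 24 h at 30 °C and 99% humidity, viability was read by BacTiter-Glo luminescence.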
Giardia growth – blocks growth of Giardia lamblia trophozoites | shares compounds with Giardia FBPA inh-1 | 1,500 tested, 5% active | Giardia lamblia trophozoite growth inhibition | Potency, µM (highest dose often 57.5 µM), actives largely listed as inhibitors | AID 2785;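 further: trophozoites exposed to compound for 48 h at 37 °C; nearly all actives have a fitted effect of over 70% in size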
Mammal cell tox – counter-screen for Giardia aldolase inhibitors: mammalian cell toxicity | shares compounds with Giardia FBPA inh-1 | mammalian cell viability counter-screen, qHTS | Potency, µM (titrated, usually from 57.5 µM), hits mostly inhibitors | 1,500 tested, 4% active | AID 2786;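 further: Chinese hamster ovary cells used as mammalian cytotoxicity surrogate; viability measured as cellular ATP by luminescence; compound exposure lasted 48 h before reading; nearly all actives have a fitted effect of over 60% in size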
Giardia FBPA inh-2 – confirmation of Giardia fructose-bisphosphate aldolase inhibitors | shares compounds with Giardia FBPA inh-1 | 1,500 tested, 5% active | purified Giardia aldolase enzyme activity, qHTS | Potency, µM (doses to about 57.5 µM), actives largely listed as inhibitors; further: nearly all actives have a fitted effect of over 45% in size
Rabbit aldolase – blocks rabbit muscle aldolase in Giardia aldolase selectivity test | 1,500 tested, 4% active | Potency, µM (doses to about 57.5 µM), hits mostly inhibitors | Rabbit muscle FBPA enzyme inhibition, selectivity counter-screen | shares compounds with Giardia FBPA inh-1; further: nearly all actives have a fitted effect of over 60% in size
Target sequence (P00883 whole entry, looked up): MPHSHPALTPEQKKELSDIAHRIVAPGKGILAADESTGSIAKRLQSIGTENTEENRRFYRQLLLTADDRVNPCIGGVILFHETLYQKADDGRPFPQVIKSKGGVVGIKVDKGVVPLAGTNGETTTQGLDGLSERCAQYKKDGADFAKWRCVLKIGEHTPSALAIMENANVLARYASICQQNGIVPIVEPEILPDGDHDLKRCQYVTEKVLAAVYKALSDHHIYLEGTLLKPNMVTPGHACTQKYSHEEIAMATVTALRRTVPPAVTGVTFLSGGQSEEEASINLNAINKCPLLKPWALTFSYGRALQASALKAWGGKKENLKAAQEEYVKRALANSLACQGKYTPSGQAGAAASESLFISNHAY
GAPDH coupling – counter-screen for Giardia aldolase inhibitors: GAPDH coupling enzyme | 1,500 tested, 6% active | GAPDH coupling enzyme counterscreen, biochemical, qHTS | shares compounds with Giardia FBPA inh-1 | Potency, µM (highest dose often 57.5 µM), usual class: inhibitors; further: nearly all actives have a fitted effect of over 55% in size
Large screens that a line does not name were inactive (follow-up assays come after a bar, where shown); [ ] = another dose, or the depositor's remark. Compounds with a hit are over-represented: about 1.1% of the library has one in this group of screens. Unless noted, the call rests on the fitted dose curve; in most records, active means well fitted curve in the direction sought with a large enough effect; inconclusive means small, poorly fitted or top-dose-only effect, or another doubt; inactive means no such curve, though single readings can be large; an effect the other way counts as inactive or inconclusive.

COc1ccc(NC(=O)Cc2ccccc2)cn1	none
CC(=O)Nc1ccc(NC(=O)C/C(C)=N/NC(N)=S)cc1	SARS PLpro yeast 11µM, Giardia FBPA inh-1 16µM | Giardia growth inactive | Mammal cell tox inactive | Giardia FBPA inh-2 inactive | Rabbit aldolase inactive | GAPDH coupling inactive
CCCCCn1c(=O)[nH]c2cc(C(=O)NCc3ccc(F)cc3)ccc2c1=O	none (no result: SARS PLpro yeast, LmPK inh, Giardia FBPA inh-1, RE007 growth inh)
Cc1ccccc1C(=O)Nc1nnc(-c2cccnc2)o1	Giardia FBPA inh-1 16µM | Giardia growth inconclusive | Mammal cell tox inactive | Giardia FBPA inh-2 inactive | Rabbit aldolase inactive | GAPDH coupling inactive
O=C(COc1ccc2ccccc2c1)Nc1nccs1	RE007 growth inh inconclusive
O=C(CSC(=S)N1CCCC1)c1cc(Br)cc(Br)c1O	Giardia FBPA inh-1 14µM | Giardia growth inconclusive | Mammal cell tox 25µM | Giardia FBPA inh-2 inactive | Rabbit aldolase inactive | GAPDH coupling inconclusive
Nc1ncnc2c1ccn2[C@@H]1O[C@H](CO)[C@@H](O)[C@H]1O	none (no result: SARS PLpro yeast, LmPK inh)
Cc1nc2c(c(C)nn2-c2ccccc2)c(C)c1CCC(=O)Nc1ccc(F)cc1	none (no result: SARS PLpro yeast, LmPK inh, Giardia FBPA inh-1, RE007 growth inh)
COc1cc(OC)c(C2CC(=O)N3CN(C)CSC3=C2C#N)cc1OC (stereo unspecified)	TbPYK inhibitor inconclusive, LmPK inh inconclusive, Giardia FBPA inh-1 0.56µM | Giardia growth inactive | Mammal cell tox inactive | Giardia FBPA inh-2 inconclusive | Rabbit aldolase inactive | GAPDH coupling inconclusive
O=C(NC(=S)N(CCO)Cc1ccccc1)c1cc(Br)ccc1Cl	Giardia FBPA inh-1 16µM | Giardia growth inactive[10.4 µM] | Mammal cell tox inactive | Giardia FBPA inh-2 inactive | Rabbit aldolase inactive | GAPDH coupling inactive
O=Nc1onc(-c2ccc([N+](=O)[O-])cc2)c1NO	Giardia FBPA inh-1 14µM | Giardia growth inconclusive | Mammal cell tox inactive | Giardia FBPA inh-2 inactive | Rabbit aldolase inactive | GAPDH coupling inactive
N#CCCN(Cc1ccccc1)C(=S)NC(=O)c1ccccc1	TbPYK inhibitor inconclusive, LmPK inh inconclusive, Giardia FBPA inh-1 16µM | Giardia growth inactive | Mammal cell tox inactive | Giardia FBPA inh-2 inactive | Rabbit aldolase inactive | GAPDH coupling inactive
COc1ccccc1C(=O)OC(C)CN1CCN(C)CC1 (stereo unspecified)	Giardia FBPA inh-1 32µM | Giardia growth inactive[10.4 µM] | Mammal cell tox inactive | Giardia FBPA inh-2 inactive | Rabbit aldolase inactive | GAPDH coupling inactive
S=C(NCc1ccccc1)Nc1nccs1	Giardia FBPA inh-1 13µM | Giardia growth inactive | Mammal cell tox inactive | Giardia FBPA inh-2 inactive | Rabbit aldolase inactive | GAPDH coupling inactive
NC(=S)c1cn(C2OC(CO)C(O)C2O)c2ncnc(N)c12 (stereo unspecified)	Giardia FBPA inh-1 14µM | Giardia growth inactive | Mammal cell tox inconclusive | Giardia FBPA inh-2 inactive | Rabbit aldolase inactive | GAPDH coupling inactive
CCOc1ccc(NC(=O)c2cccc3c(=O)c4c([nH]c23)CCCC4)cc1	none (no result: SARS PLpro yeast, LmPK inh, Giardia FBPA inh-1, RE007 growth inh)
CN(C(=O)c1cc2c(=O)n3ccccc3nc2n1C)c1ccccc1	none (no result: SARS PLpro yeast, LmPK inh, Giardia FBPA inh-1, RE007 growth inh)
COc1cccc(CNC(=O)CCn2cccn2)c1	none (no result: SARS PLpro yeast, LmPK inh, Giardia FBPA inh-1, RE007 growth inh)
Cc1ccc(-c2noc(N=O)c2NO)cc1	Giardia FBPA inh-1 inconclusive
CCCC(=O)NC(c1ccco1)c1cc([N+](=O)[O-])c2cccnc2c1O (stereo unspecified)	SARS PLpro yeast inconclusive, Giardia FBPA inh-1 7.1µM | Giardia growth inconclusive | Mammal cell tox inactive | Giardia FBPA inh-2 inactive | Rabbit aldolase inactive | GAPDH coupling inconclusive
CCOc1cccc2sc(N(CCN(CC)CC)C(=O)c3ccco3)nc12	none (no result: SARS PLpro yeast, LmPK inh, Giardia FBPA inh-1, RE007 growth inh)
CN(C)S(=O)(=O)c1cccc(C(=O)NC(=S)N(CCC#N)Cc2cccnc2)c1	Giardia FBPA inh-1 5.6µM | Giardia growth inactive | Mammal cell tox inactive | Giardia FBPA inh-2 inactive | Rabbit aldolase inactive | GAPDH coupling inactive
O=C(NCc1cccc(Cl)c1)c1oc(=O)c2ccccc2c1-c1ccccc1	none (no result: SARS PLpro yeast, LmPK inh, Giardia FBPA inh-1, RE007 growth inh)
COc1ccc(OC)c(C2CC(=O)N3CN(c4cccc(Cl)c4C)CSC3=C2C#N)c1 (stereo unspecified)	TbPYK inhibitor 3.5µM, Giardia FBPA inh-1 1.4µM | Giardia growth inconclusive | Mammal cell tox inactive | Giardia FBPA inh-2 inactive | Rabbit aldolase inconclusive | GAPDH coupling inconclusive
COc1ccc(C(=O)COC(=O)C(Cc2c[nH]c3ccccc23)NC(=O)c2ccc(C(C)(C)C)cc2)cc1 (stereo unspecified)	none (no result: SARS PLpro yeast, LmPK inh, Giardia FBPA inh-1, RE007 growth inh)
O=[N+]([O-])c1ccc(Sc2cccc[n+]2[O-])c2nonc12	TbPYK inhibitor 18µM, LmPK inh inconclusive, Giardia FBPA inh-1 0.35µM, RE007 growth inh 10µM | Giardia growth 2µM | Mammal cell tox 2.2µM | Giardia FBPA inh-2 6.3µM | Rabbit aldolase 16µM | GAPDH coupling 6.3µM
CCOc1ccc(-c2csc(NC(=O)C3CCCO3)n2)cc1 (stereo unspecified)	none
